Reference: publication PMC10812921, “Transcriptional Coactivator BOB1 (OBF1, OCA-B) Modulates the Specificity of DNA Recognition by the POU-Domain Factors OCT1 and OCT2 in a Monomeric Configuration”

Columns and labels:
POU1 (OCT1 POU domain) = POU1 (OCT1 POU domain) (human, UniProt P14859 260-458); assay: EMSA-SELEX-seq; no BOB1; 20 mM Tris-HCl pH 7.6, 140 mM NaCl, 10% glycerol, 0.5 mM EDTA, 0.05% Triton X-100, 0.1 mg/mL BSA, 0.1 mg/mL poly(dI-dC), 5 mM DTT, room temperature, 20 min; high values mean tight binding; settings: protein: recombinant; dsDNA, one strand shown
Chain of POU1 (OCT1 POU domain) (P14859 260-458): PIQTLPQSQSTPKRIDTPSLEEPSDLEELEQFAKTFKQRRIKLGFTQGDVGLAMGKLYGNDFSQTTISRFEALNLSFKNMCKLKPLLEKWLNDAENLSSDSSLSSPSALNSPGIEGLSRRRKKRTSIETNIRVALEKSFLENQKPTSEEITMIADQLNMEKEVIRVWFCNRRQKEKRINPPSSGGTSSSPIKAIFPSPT
Procedure, shortened: (§1)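 After expression in E. coli BL21, tagged POU-domain proteins were purified under denaturing conditions and then renatured. Each binding reaction held 30 ng protein and 300 ng of a PCR-amplified double-stranded random 35-nt library in 20 μL Tris–HCl pH 7.6 binding buffer, with or without 28 ng coactivator protein, for 20 min at RT. Bands holding complexes were cut from native 6% PAGE, eluted and PCR-amplified across four rounds, and the output was Illumina-sequenced. The value given for binding preference is the share, in percent, of sequenced 8-mers fitting a motif pattern.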

POU2 (OCT2 POU domain) = biological target: T1, POU2 (OCT2 POU domain) (human, UniProt P09086 175-386); assay: as above; settings: protein: recombinant; dsDNA, one strand shown
T1 sequence: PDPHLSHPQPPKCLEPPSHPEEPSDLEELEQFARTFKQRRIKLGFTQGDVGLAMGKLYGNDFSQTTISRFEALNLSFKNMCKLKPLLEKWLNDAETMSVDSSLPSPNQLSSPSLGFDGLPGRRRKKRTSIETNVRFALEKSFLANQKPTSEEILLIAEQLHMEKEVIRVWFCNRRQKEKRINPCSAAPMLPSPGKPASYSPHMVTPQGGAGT
Procedure, shortened: as §1

[1] = biological target: POU1 (OCT1 POU domain);BOB1 (OBF1, OCA-B) (human;human, UniProt P14859;Q16633 260-458;1-256, |); assay: EMSA-SELEX-seq; with BOB1 (ternary complex band); 20 mM Tris-HCl pH 7.6, 140 mM NaCl, 10% glycerol, 0.5 mM EDTA, 0.05% Triton X-100, 0.1 mg/mL BSA, 0.1 mg/mL poly(dI-dC), 5 mM DTT, room temperature, 20 min; high values mean tight binding; settings: protein: recombinant;recombinant; copies: 1;1; dsDNA, one strand shown
Procedure, shortened: as §1

[2] = biological target: T2, POU2 (OCT2 POU domain);BOB1 (OBF1, OCA-B) (human;human, UniProt P09086;Q16633 175-386;1-256, |); assay: as above; settings: protein: recombinant;recombinant; copies: 1;1; dsDNA, one strand shown
T2 sequence 1: T1 sequence
T2 sequence 2: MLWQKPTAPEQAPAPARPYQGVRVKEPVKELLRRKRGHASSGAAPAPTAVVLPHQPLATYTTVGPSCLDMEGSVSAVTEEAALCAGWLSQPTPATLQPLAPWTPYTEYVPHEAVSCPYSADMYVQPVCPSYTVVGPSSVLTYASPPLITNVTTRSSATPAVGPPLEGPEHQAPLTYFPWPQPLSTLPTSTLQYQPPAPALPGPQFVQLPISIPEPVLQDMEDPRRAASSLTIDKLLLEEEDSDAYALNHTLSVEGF
Procedure, shortened: as §1

Sequence	binding signal (POU1 (OCT1 POU domain))	binding signal (POU2 (OCT2 POU domain))	binding signal [1]	binding signal [2]
AGCAAAAT	0.102 % of ANNNNAAN 8-mers	0.0702 % of ANNNNAAN 8-mers	0.107 % of ANNNNAAN 8-mers	0.0759 % of ANNNNAAN 8-mers
ACCGTAAT	0.0454 % of ANNNNAAN 8-mers	0.0529 % of ANNNNAAN 8-mers	0.0332 % of ANNNNAAN 8-mers	0.0495 % of ANNNNAAN 8-mers
ACCCGAAG	0.0126 % of ANNNNAAN 8-mers	0.0109 % of ANNNNAAN 8-mers	0.0129 % of ANNNNAAN 8-mers	0.0132 % of ANNNNAAN 8-mers
AGATCAAT	0.0465 % of ANNNNAAN 8-mers	0.0432 % of ANNNNAAN 8-mers	0.0355 % of ANNNNAAN 8-mers	0.0578 % of ANNNNAAN 8-mers
AGACGAAT	0.0461 % of ANNNNAAN 8-mers	0.0581 % of ANNNNAAN 8-mers	0.0418 % of ANNNNAAN 8-mers	0.0479 % of ANNNNAAN 8-mers
ATGATAAG	0.0843 % of ANNNNAAN 8-mers	0.0984 % of ANNNNAAN 8-mers	0.0714 % of ANNNNAAN 8-mers	0.0768 % of ANNNNAAN 8-mers
ACGGCAAA	0.0328 % of ANNNNAAN 8-mers	0.0305 % of ANNNNAAN 8-mers	0.0445 % of ANNNNAAN 8-mers	0.0371 % of ANNNNAAN 8-mers
ATGTTAAT	1.39 % of ANNNNAAN 8-mers	1.31 % of ANNNNAAN 8-mers	0.208 % of ANNNNAAN 8-mers	0.24 % of ANNNNAAN 8-mers
AATGGAAT	0.138 % of ANNNNAAN 8-mers	0.212 % of ANNNNAAN 8-mers	0.125 % of ANNNNAAN 8-mers	0.147 % of ANNNNAAN 8-mers
AAGATAAG	0.045 % of ANNNNAAN 8-mers	0.0593 % of ANNNNAAN 8-mers	0.046 % of ANNNNAAN 8-mers	0.0429 % of ANNNNAAN 8-mers
ATTAAAAC	0.108 % of ANNNNAAN 8-mers	0.122 % of ANNNNAAN 8-mers	0.0757 % of ANNNNAAN 8-mers	0.0718 % of ANNNNAAN 8-mers
AGCTTAAC	0.0194 % of ANNNNAAN 8-mers	0.0219 % of ANNNNAAN 8-mers	0.0195 % of ANNNNAAN 8-mers	0.0165 % of ANNNNAAN 8-mers
AGAGTAAT	0.0648 % of ANNNNAAN 8-mers	0.0777 % of ANNNNAAN 8-mers	0.0499 % of ANNNNAAN 8-mers	0.0537 % of ANNNNAAN 8-mers
AATACAAA	0.134 % of ANNNNAAN 8-mers	0.108 % of ANNNNAAN 8-mers	0.148 % of ANNNNAAN 8-mers	0.121 % of ANNNNAAN 8-mers
AATATAAC	0.05 % of ANNNNAAN 8-mers	0.0817 % of ANNNNAAN 8-mers	0.0589 % of ANNNNAAN 8-mers	0.0578 % of ANNNNAAN 8-mers
ATACCAAA	0.0397 % of ANNNNAAN 8-mers	0.0541 % of ANNNNAAN 8-mers	0.041 % of ANNNNAAN 8-mers	0.038 % of ANNNNAAN 8-mers
ACGGAAAA	0.0515 % of ANNNNAAN 8-mers	0.0478 % of ANNNNAAN 8-mers	0.0593 % of ANNNNAAN 8-mers	0.0446 % of ANNNNAAN 8-mers
AGACGAAG	0.0198 % of ANNNNAAN 8-mers	0.019 % of ANNNNAAN 8-mers	0.0203 % of ANNNNAAN 8-mers	0.0272 % of ANNNNAAN 8-mers
ATAAAAAG	0.0915 % of ANNNNAAN 8-mers	0.114 % of ANNNNAAN 8-mers	0.0925 % of ANNNNAAN 8-mers	0.0735 % of ANNNNAAN 8-mers
ATATGAAT	0.243 % of ANNNNAAN 8-mers	0.316 % of ANNNNAAN 8-mers	0.122 % of ANNNNAAN 8-mers	0.141 % of ANNNNAAN 8-mers
AAAGAAAA	0.0988 % of ANNNNAAN 8-mers	0.0892 % of ANNNNAAN 8-mers	0.132 % of ANNNNAAN 8-mers	0.0693 % of ANNNNAAN 8-mers
AGCTCAAG	0.0183 % of ANNNNAAN 8-mers	0.0173 % of ANNNNAAN 8-mers	0.0187 % of ANNNNAAN 8-mers	0.0206 % of ANNNNAAN 8-mers
AAGATAAC	0.0248 % of ANNNNAAN 8-mers	0.0334 % of ANNNNAAN 8-mers	0.0285 % of ANNNNAAN 8-mers	0.0388 % of ANNNNAAN 8-mers
AGTTAAAG	0.0545 % of ANNNNAAN 8-mers	0.0564 % of ANNNNAAN 8-mers	0.064 % of ANNNNAAN 8-mers	0.0528 % of ANNNNAAN 8-mers
ATGAGAAC	0.0404 % of ANNNNAAN 8-mers	0.0552 % of ANNNNAAN 8-mers	0.03 % of ANNNNAAN 8-mers	0.0388 % of ANNNNAAN 8-mers
ATTATAAA	0.152 % of ANNNNAAN 8-mers	0.204 % of ANNNNAAN 8-mers	0.0691 % of ANNNNAAN 8-mers	0.0801 % of ANNNNAAN 8-mers
AGCATAAG	0.105 % of ANNNNAAN 8-mers	0.129 % of ANNNNAAN 8-mers	0.0441 % of ANNNNAAN 8-mers	0.0627 % of ANNNNAAN 8-mers
AAGGTAAA	0.108 % of ANNNNAAN 8-mers	0.109 % of ANNNNAAN 8-mers	0.144 % of ANNNNAAN 8-mers	0.0933 % of ANNNNAAN 8-mers
AGATTAAA	0.105 % of ANNNNAAN 8-mers	0.11 % of ANNNNAAN 8-mers	0.0648 % of ANNNNAAN 8-mers	0.071 % of ANNNNAAN 8-mers
AACCCAAA	0.0233 % of ANNNNAAN 8-mers	0.0173 % of ANNNNAAN 8-mers	0.0277 % of ANNNNAAN 8-mers	0.0206 % of ANNNNAAN 8-mers
